Experimental findings from PubChem BioAssay are described below.

Structures are written as SMILES. For part of these data: Measured potencies and affinities stand elsewhere. Calls of active or inactive are those of the source.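 The calls were made as follows, unless noted: active = fluorescence ratio normalized to control raised more than 50% in primary screen plus both repeat runs; inactive = the rest.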

The subject of assay [1] is TRPC4 beta (transient receptor potential cation channel C4), mouse. Briefly: activators of mouse TRPC4 channel, confirmation, cell-based, Fluo4 calcium, HEK293 TRPC4beta/mu-opioid, duplicates, 10 µM (AID 2426).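 As to activation: percent rise of integrated ratio over buffer wells lacking compound which define 0%.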 Conditions: Fluo4 calcium fluorescence, at 10 µM; hits give high values.
Assay [2] concerns transient receptor potential cation channel C4 beta (TRPC4), mouse. Briefly: activators of mouse TRPC4 channel, confirmation, cell-based, second round, Fluo4, HEK293 TRPC4beta/mu-opioid, 1 µM (AID 2461;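 active = primary screen active and over 50% activation in each of two duplicate runs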;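 as to activation: 0% = wells without test compound as baseline of integrated fluorescence ratio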). Conditions: Fluo4 calcium fluorescence, at 1 µM; hits give high values.
The subject of assay [3] is TRPC4 (transient receptor potential cation channel C4 beta), mouse. Briefly: positive allosteric modulators of mouse TRPC4, confirmation, cell-based, second round, Fluo-4, HEK293 TRPC4beta/mu-opioid, 1 µM (AID 2554;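 active = primary screen hit whose fluorescence ratio, in both repeats, exceeds the weak agonist control mean by 3 SD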). To be noted: DAMGO EC20, Fluo-4 calcium flux, at 1 µM; hits give high values. (In general: Calcium flux is commonly read through the fluorescence of an indicator in the cells.)

The subject of assay [4] is TRPC4 beta (transient receptor potential cation channel C4), mouse. Briefly: positive allosteric modulators of mouse TRPC4, confirmation, cell-based, Fluo-4, HEK293 TRPC4beta/mu-opioid (AID 2555;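 active = primary screen hit whose calcium fluorescence ratio, in both repeats, exceeds the weak agonist control mean by 3 SD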). Conditions: DAMGO EC20, Fluo-4 calcium flux, at 10 µM; hits give high values.
Assay [5] concerns the target Short transient receptor potential channel 4 (Mus musculus) (UniProt Q9QUQ5). Briefly: inhibitors of mouse TRPC4 channel, confirmation, cell-based, Fluo4, HEK293 TRPC4beta/mu-opioid (AID 2636;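 active = calcium signal cut by more than 3 SD below the full-agonist control yet still positive, in both repeats and the earlier primary screen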). To be noted: DAMGO, Fluo4 calcium flux, at 10 µM; hits give high values.
For assay [6] the target is unchanged. Briefly: inhibitors of mouse TRPC4 channel, confirmation, cell-based, second round, Fluo4, HEK293 TRPC4beta/mu-opioid, 1 µM (AID 2637;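 active = calcium signal ratio cut to more than 3 SD under the fully stimulated control mean yet still positive, in both repeats and the primary screen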). Conditions: Fluo4 calcium flux, DAMGO, at 1 µM; hits give high values.
For assay [7] the target is unchanged. Briefly: TRPC4 positive allosteric modulators, dose response, cell-based, HEK293 TRPC4/mu-opioid, Fluo-4 calcium, EC20 DAMGO (AID 434941;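 active = earlier screen potentiator hit that boosts the TRPC4 ion channel at some dose, with a dose response; inactive = no potentiation, no dose response, or not a prior hit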;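 also: calcium entry triggered by an EC20 dose of DAMGO at the co-expressed mu-opioid receptor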).
For assay [8] the target is unchanged. Briefly: mouse TRPC4 channel inhibitors, dose response, cell-based, HEK293 TRPC4/mu-opioid, Fluo-4 calcium (AID 434942;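 active = primary screen inhibitor hit that blocks the TRPC4 channel at some tested dose, yielding a dose curve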).
Assay [9] addresses Short transient receptor potential channel 6 (Mus musculus) (UniProt Q61143). Briefly: inhibition of mouse TRPC6 channel, confirmation, selectivity assay for TRPC4 inhibitor project, cell-based, HEK293, membrane potential dye, duplicate (AID 434948;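 active = active in primary screen and both duplicates, each dropping signal beyond three positive-control SD with fluorescence still positive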). Conditions: HEK293 TRPC6, membrane potential dye fluorescence, at 10 µM, stimulated with maximal-effect acetylcholine; hits give high values.

The target is the same in assay [10]. Briefly: activation of mouse TRPC6 channel, confirmation, selectivity assay for TRPC4 activator project, cell-based, HEK293, membrane potential dye, duplicate (AID 434950;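 active = membrane potential signal rise above negative control mean plus 3 SD in both duplicates, also active in the earlier TRPC4 screen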;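 as to activation: 0% = buffer only wells and 100% = acetylcholine maximal-effect wells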). Conditions: HEK293 TRPC6, membrane potential fluorescence, at 10 µM; hits give high values.
For assay [11] the target is unchanged. Briefly: TRPC6 potentiation by TRPC4 potentiator hits, confirmation, selectivity assay for TRPC4 potentiator project, HEK293 cells, membrane potential dye, duplicate (AID 434952;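 active = compound raising the membrane signal above positive-control mean plus 3 SD in both repeats, and a primary screen hit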). Conditions: HEK293 TRPC6, membrane potential dye fluorescence, at 10 µM, maximal acetylcholine added after compound; hits give high values.
Assay [12] deals with Short transient receptor potential channel 4 (Mus musculus) (UniProt Q9QUQ5). Briefly: calcium flux activators in TRPC4/5HT1a cells, counter-screen for TRPC4 activator project, cell-based, second counter screen, HEK293 TRPC4/5HT1a, Fluo-4 (AID 434977;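 active = calcium signal rise above buffer-control mean plus 5 SD in both duplicates, and also a hit in the primary screen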;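 as to activation: plate controls were assay buffer for no effect and maximal serotonin response for full effect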). Conditions: Fluo-4 calcium flux, at 10 µM; hits give high values.
Chain of Short transient receptor potential channel 4 (Mus musculus) (Q9QUQ5 whole entry, looked up): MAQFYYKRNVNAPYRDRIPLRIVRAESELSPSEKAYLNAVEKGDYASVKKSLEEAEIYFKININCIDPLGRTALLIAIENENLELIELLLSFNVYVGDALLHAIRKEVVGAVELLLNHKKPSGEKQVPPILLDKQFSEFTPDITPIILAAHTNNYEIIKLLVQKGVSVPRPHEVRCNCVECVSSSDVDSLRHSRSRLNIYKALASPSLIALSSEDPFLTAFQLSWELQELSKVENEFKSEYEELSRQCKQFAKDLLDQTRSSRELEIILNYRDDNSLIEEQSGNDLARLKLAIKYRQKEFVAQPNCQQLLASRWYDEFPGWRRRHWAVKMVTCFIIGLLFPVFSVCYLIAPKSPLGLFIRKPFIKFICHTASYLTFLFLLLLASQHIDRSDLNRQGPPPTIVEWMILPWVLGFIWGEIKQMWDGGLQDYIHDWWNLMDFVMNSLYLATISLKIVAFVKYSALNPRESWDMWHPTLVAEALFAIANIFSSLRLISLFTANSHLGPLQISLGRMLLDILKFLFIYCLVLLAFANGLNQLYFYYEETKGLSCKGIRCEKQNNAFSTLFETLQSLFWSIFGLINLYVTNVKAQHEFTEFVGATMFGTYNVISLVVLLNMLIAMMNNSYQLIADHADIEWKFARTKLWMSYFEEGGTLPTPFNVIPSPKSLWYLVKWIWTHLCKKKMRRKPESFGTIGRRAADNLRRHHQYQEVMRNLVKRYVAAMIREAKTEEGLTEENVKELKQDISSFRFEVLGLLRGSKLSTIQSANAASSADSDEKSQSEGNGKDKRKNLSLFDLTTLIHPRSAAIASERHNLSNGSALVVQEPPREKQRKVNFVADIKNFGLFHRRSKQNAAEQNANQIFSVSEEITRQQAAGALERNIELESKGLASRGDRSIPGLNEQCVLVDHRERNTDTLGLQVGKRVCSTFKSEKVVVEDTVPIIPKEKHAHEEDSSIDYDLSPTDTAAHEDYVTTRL
A short description of assay [13]: calcium flux inhibitors in TRPC4/5HT1a cells, confirmation, counter-screen for TRPC4 inhibitor project, cell-based, second counter screen, HEK293 TRPC4/5HT1a, Fluo-4 (AID 434978;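 active = primary screen active whose calcium signal fell more than 3 SD beyond the full-serotonin control mean in both duplicate plates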;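 also: serotonin given first at submaximal then at maximal dose after compound preincubation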). To be noted: Fluo-4 calcium flux, at 10 µM, serotonin added to trigger calcium flux; hits give high values.
Assay [14] concerns TRPC4 (mouse), co-expressed with 5HT1a in HEK293. Briefly: calcium flux potentiators in TRPC4/5HT1a cells, confirmation, counter-screen for TRPC4 potentiator project, cell-based, second counter screen, HEK293 TRPC4/5HT1a, Fluo-4 (AID 434979;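 active = signal rise over 3 SD above mean of control wells given weak agonist, in both repeats and first screen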). Conditions: Fluo-4 calcium flux, at 10 µM, serotonin added at its EC20 dose; hits give high values.
Assay [15] is described as follows: calcium flux activation in mu-opioid HEK293 cells, confirmation, counter-screen for TRPC4 activator project, cell-based, HEK293 mu-opioid receptor line (AID 449723;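 active = hit in primary screen, with calcium signal over 5 SD above buffer well mean in both duplicates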;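 also: counter screen cells carry the mu-opioid receptor alone and lack TRPC4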). To be noted: Fluo-4 calcium fluorescence, at 10 µM; hits give high values.
Assay [16] in a line: calcium flux enhancement in mu-opioid HEK293 cells, confirmation, counter-screen for TRPC4 allosteric potentiator project, cell-based, HEK293 mu-opioid receptor line (AID 449724;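 active = calcium signal rise more than 3 SD above the low-dose agonist control mean, in both duplicate plates and the primary screen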;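 also: HEK293 cells carrying mu-opioid receptor only with no TRPC4 channel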). To be noted: Fluo-4 calcium flux, at 10 µM, compound added before EC20 DAMGO stimulus; hits give high values.

Chain of Short transient receptor potential channel 6 (Mus musculus) (Q61143 whole entry, looked up): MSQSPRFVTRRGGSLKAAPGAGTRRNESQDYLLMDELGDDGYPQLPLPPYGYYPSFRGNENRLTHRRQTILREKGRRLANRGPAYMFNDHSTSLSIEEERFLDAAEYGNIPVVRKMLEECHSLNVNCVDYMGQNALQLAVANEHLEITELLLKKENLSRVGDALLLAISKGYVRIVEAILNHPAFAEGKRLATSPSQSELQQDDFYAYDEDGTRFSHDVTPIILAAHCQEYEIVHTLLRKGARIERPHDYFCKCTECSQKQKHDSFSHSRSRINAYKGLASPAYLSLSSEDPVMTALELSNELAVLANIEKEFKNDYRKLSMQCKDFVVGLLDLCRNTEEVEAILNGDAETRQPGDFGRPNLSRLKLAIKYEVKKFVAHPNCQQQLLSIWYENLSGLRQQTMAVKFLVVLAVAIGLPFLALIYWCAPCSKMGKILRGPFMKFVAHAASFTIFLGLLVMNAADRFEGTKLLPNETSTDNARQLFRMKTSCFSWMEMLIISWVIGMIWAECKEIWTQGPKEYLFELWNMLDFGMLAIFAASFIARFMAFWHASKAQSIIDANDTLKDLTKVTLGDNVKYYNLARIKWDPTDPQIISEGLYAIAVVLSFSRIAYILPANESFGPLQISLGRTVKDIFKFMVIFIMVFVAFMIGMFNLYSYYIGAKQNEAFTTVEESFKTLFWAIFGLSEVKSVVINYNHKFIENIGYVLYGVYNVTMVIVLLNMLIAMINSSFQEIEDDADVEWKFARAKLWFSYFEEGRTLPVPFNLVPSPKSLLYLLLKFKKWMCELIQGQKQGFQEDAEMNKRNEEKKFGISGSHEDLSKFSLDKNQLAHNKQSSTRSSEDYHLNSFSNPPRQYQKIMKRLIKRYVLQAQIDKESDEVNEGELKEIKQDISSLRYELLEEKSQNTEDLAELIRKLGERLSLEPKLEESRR

Turning to `CCOC(=O)[C@@H]1CCNC[C@@H]1c1ccccc1`, the values for the activation in [1], in [2] and in [10] were 217% (active), 83% (active) and 30.5% (active), respectively. The outcome in assay [3], in [4], in assay [5], in [6], in [7] and in [8] was inactive. Moreover, the outcome in assay [9], in assay [11], in assay [12], in assay [13], in assay [14] and in assay [15] was inactive. Moreover, the outcome in [16] was inactive.
On to `Cc1cc(NC(=O)CN2CCc3ccccc3C2)nc2c1c(=O)oc1ccccc12`, for which the outcome in [1], in [2], in assay [3], in assay [4], in assay [5] and in [6] was inactive. The result in assay [7], in [8], in assay [9], in assay [10], in assay [11] and in assay [12] was inactive. For the same compound, the result in [13], in assay [14], in [15] and in [16] was inactive.
As to `O=C(NCc1cccnc1)C1CCCN(Cc2cnn(-c3ccccc3)c2-n2cccc2)C1` (stereo not given), the results for the activation in assay [1], in assay [10] and in assay [12] were 83% (active), 46% (active) and 16.2% (active), respectively. Further, the outcome in [2], in assay [3], in assay [4], in assay [5], in assay [6] and in assay [7] was inactive. Further, the result in [8], in [9], in assay [11], in [13], in assay [14] and in assay [15] was inactive. Also, the result in assay [16] was inactive.
Consider `Cc1ccn2cc(CCNC(=O)C3CC=CCC3C(=O)O)nc2c1` (stereo not given), for which the activation is 135% (active) in assay [1] and 59.9% (active) in assay [12]. The result in assay [2], in [3], in assay [4], in [5], in [6] and in assay [7] was inactive. Further, the outcome in assay [8], in [9], in assay [10], in assay [11], in [13] and in [14] was inactive. Moreover, the result in assay [15] and in assay [16] was inactive.
As for `Cc1ccc(Sc2cc(C(=O)NCCN(C)C)c3ccccc3n2)cc1`, the activation in [1] was 91% (active); in assay [12] it was 24.6% (active). Also, the outcome in assay [2], in assay [3], in assay [4], in assay [5], in assay [6] and in assay [7] was inactive. In addition, the result in assay [8], in [9], in assay [10], in assay [11], in [13] and in [14] was inactive. In addition, the outcome in assay [15] and in assay [16] was inactive.
`CN(C)CCCN(C(=O)c1ccc(S(=O)(=O)N(C)Cc2ccccc2)cc1)c1nc2cc3c(cc2s1)OCO3`: the outcome in [1], in assay [2], in assay [3], in assay [4], in [5] and in assay [6] was inactive. Further, the result in assay [7], in assay [8], in assay [9], in assay [10], in assay [11] and in assay [12] was inactive. Further, the result in assay [13], in assay [14], in [15] and in assay [16] was inactive.
For `COc1ccccc1C(=O)NNC(=S)NC(=O)c1cccs1`, the activation in assay [1] was 74% (active); in [12], 59.6% (active); in assay [15], 13.9% (active). The outcome in [2], in assay [3], in assay [4], in assay [5], in assay [6] and in assay [7] was inactive. For the same compound, the result in assay [8], in assay [9], in assay [10], in assay [11], in assay [13] and in [14] was inactive. Further, in assay [16], the outcome was inactive.
Take `Cc1ccc(/C=N\NC(=O)C2COc3cc4ccccc4cc3O2)o1` (stereo not given): the activation in assay [1] is 102% (active); in assay [10], 27% (active); in assay [12] it was 40.6% (active). Moreover, the result in assay [2], in assay [3], in [4], in [5], in assay [6] and in assay [7] was inactive. For the same compound, the result in [8], in assay [9], in [11], in [13], in assay [14] and in assay [15] was inactive. In addition, in assay [16], the outcome was inactive.
With `OC(CNC1CCCc2ccccc21)COc1ccc2ccccc2c1` (stereo not given), the figures for the activation in assay [1], in [10] and in assay [12] were 158% (active), 55% (active) and 30.1% (active), respectively. Also, the result in [2], in assay [3], in assay [4], in [5], in assay [6] and in assay [7] was inactive. Besides, the result in [8], in [9], in assay [11], in assay [13], in assay [14] and in assay [15] was inactive. Besides, the outcome in assay [16] was inactive.
Consider `CN(C)c1ccc(NC(=S)N2CCN(c3ncc(C(F)(F)F)cc3Cl)CC2)cc1`, for which the activation in assay [1] is 112% (active); in assay [10], 27.5% (active); in [12], 54.3% (active). The result in assay [2], in assay [3], in assay [4], in [5], in assay [6] and in [7] was inactive. In addition, the outcome in assay [8], in assay [9], in [11], in assay [13], in [14] and in assay [15] was inactive. The outcome in assay [16] was inactive.
Turning to `CCN1CCN(c2ccc(S(=O)(=O)N3CCCCC3)cc2NC(=O)c2cccc(C)c2[N+](=O)[O-])CC1`, the activation was 143% (active) in [1] and 40.7% (active) in assay [12]. For the same compound, the outcome in assay [2], in assay [3], in assay [4], in assay [5], in [6] and in assay [7] was inactive. For the same compound, the outcome in [8], in assay [9], in assay [10], in [11], in assay [13] and in assay [14] was inactive. The result in assay [15] and in [16] was inactive.
With `Cc1cccc(NC(=S)NCC(c2cccnc2)N(C)C)c1C` (stereo not given), the activation was 82% (active) in [1] and 106% (active) in [2]. The result in assay [3], in assay [4], in assay [5], in assay [6], in assay [7] and in assay [8] was inactive. Moreover, the outcome in [9], in [10], in assay [11], in assay [12], in [13] and in assay [14] was inactive. For the same compound, the outcome in assay [15] and in assay [16] was inactive.
For `Cc1cc(-c2ccc(C)c(S(=O)(=O)NCCCN(Cc3ccccc3)C(C)C)c2)on1`, the results for the activation in assay [1], in assay [10] and in assay [12] were 161% (active), 44.5% (active) and 56.3% (active), respectively. Besides, the outcome in assay [2], in assay [3], in [4], in assay [5], in [6] and in assay [7] was inactive. Besides, the outcome in assay [8], in [9], in assay [11], in assay [13], in [14] and in [15] was inactive. The outcome in assay [16] was inactive.
For the compound `Cc1ccc(C2(O)CN(c3ccccc3C)C3=[N+]2CCS3)cc1` (stereo not given), the activation was 87% (active) in assay [1], 76% (active) in assay [2] and 43.5% (active) in [10]. Besides, the outcome in assay [3], in [4], in assay [5], in [6], in [7] and in assay [8] was inactive. For the same compound, the compound was called inactive in assay [9], in assay [11], in assay [12], in assay [13], in assay [14] and in assay [15]. The result in [16] was inactive.
As for `CCCCN(CC)CCNC(=O)c1cc2c(C)nc3ccccc3c2o1`, the figures for the activation in assay [1] and in [12] were 128% (active) and 42.6% (active), respectively. Also, the outcome in assay [2], in assay [3], in assay [4], in assay [5], in assay [6] and in assay [7] was inactive. Also, the outcome in assay [8], in [9], in [10], in assay [11], in [13] and in [14] was inactive. For the same compound, the result in [15] and in assay [16] was inactive.
